From PubChem BioAssay (NCATS)
Records with an inconclusive call do not appear. A call without a number means that no potency is given here. The source made the active and inactive calls. Calls come from the whole dose curve; as a rule, active = well fitted inhibition curve with a large enough effect; inconclusive = small, poorly fitted or top-dose-only effect; inactive = flat fitted curve, though single readings scatter.

What follows are molecules tested on astro (assay: Drug repurposing screens with cells derived from glioblastoma tumor samples (AID 1345199; note: nearly all actives have a fitted effect of over 40% in size)). Conditions: viability, ATP luminescence, 48 h; series mostly up to 45.9 µM.
Experimental: CD133+ cells were isolated from GBM patient biopsies and cultured as neurospheres. Neurospheres from four patients were used to screen the NCATS pharmaceutical collection (NPC) library of approved drugs and bioactive compounds. […] The neurospheres were incubated with drugs for 48 hours in 1536-well format, then assayed with an ATP content cell viability assay. […] These hits were cherry picked to confirm activity in the four original GBM lines screened plus three other slower growing GMB lines (unable to yield enough cells for a full primary screen). Variable activities of the confirmed primary hits in the different GBM patient lines were observed. The patient line 206 responded to the greatest number of compounds and line 923 responded to the least amount of active compounds.
Potency is the fitted concentration of half-maximal effect.

SMILES	Potency
C[C@H]1C[C@H]2[C@@H]3CCC4=CC(=O)C=C[C@]4(C)[C@@H]3C(=O)C[C@]2(C)[C@@]1(O)C(=O)CO	inactive
CC1(C)[C@H](O[C@H]2O[C@H](C(=O)O)[C@@H](O)[C@H](O)[C@H]2O[C@@H]2O[C@H](C(=O)O)[C@@H](O)[C@H](O)[C@H]2O)CC[C@@]2(C)[C@H]1CC[C@]1(C)[C@H]2C(=O)C=C2[C@H]3C[C@@](C)(C(=O)O)CC[C@]3(C)CC[C@]21C	inactive
Cc1ccccc1C(=O)Nc1ccc(C(=O)N2CCCC(O)c3cc(Cl)ccc32)c(C)c1 (centres undefined)	inactive
N[C@H]1CN(c2c(F)cc3c(=O)c(C(=O)O)cn(C4C[C@@H]4F)c3c2Cl)CC12CC2 (some centres undefined)	inactive
C#CCC(Cc1cnc2nc(N)nc(N)c2n1)c1ccc(C(=O)N[C@@H](CCC(=O)O)C(=O)O)cc1 (some centres undefined)	inactive
Cc1onc(-c2ccccc2)c1C(=O)N[C@@H]1C(=O)N2[C@@H](C(=O)O)C(C)(C)S[C@@H]12	inactive
CCCCCCCCCCCCCCCC(=O)OC[C@@H](NC(=O)C(Cl)Cl)[C@H](O)c1ccc([N+](=O)[O-])cc1	inactive
Nc1ccn(C2CO[C@H](CO)O2)c(=O)n1 (some centres undefined)	inactive
Nc1ccn(C[C@@H](CO)OCP(=O)(O)O)c(=O)n1	inactive
O=C(O)C(=O)Nc1cccc(C2=NN=N[N]2)c1	inactive
O=C1c2c(O)cccc2[C@@H]([C@@H]2O[C@H](CO)[C@@H](O)[C@H](O)[C@H]2O)c2cc(CO)cc(O)c21	inactive
COC1=C(OC)C(=O)C(CC=C(C)CCC=C(C)CCC=C(C)CCC=C(C)CCC=C(C)CCC=C(C)CCC=C(C)CCC=C(C)CCC=C(C)CCC=C(C)C)=C(C)C1=O	inactive
CC(C)N1[N]C(=C2C=c3cc(O)ccc3=N2)c2c(N)ncnc21	3.55 µM (active)
CCCCCCCN(CC)CCCC(O)c1ccc(NS(C)(=O)=O)cc1 (centres undefined)	inactive
